{"source": "PubChem BioAssay (NCATS)", "note": "Inconclusive results are not listed. A call without a number means that no potency is given here. The source made the active and inactive calls. The call rests on the fitted dose curve; in most records, active means well fitted cell-killing curve with a large enough effect; inconclusive means small, poorly fitted or top-dose-only effect, or effect the other way; inactive means flat fitted curve, though single readings scatter. Potency means the concentration at half of the fitted maximal effect."}
{"system": "JEG-3", "experiment": "Primary qHTS to identify gynecologic anti-cancer compounds using libraries of approved drugs and bioactive compounds (AID 1345084); further: nearly all actives have a fitted effect of over 55% in size", "conditions": "Gynecologic cancer cell panel viability, ATPlite luminescence, 48 h; series mostly up to 57.5 µM", "how_it_was_run": "(§1)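 Five-concentration response, 48 h; readout is ATP-driven luciferase luminescence.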"}
{"smiles": "CC(C)NNC(=O)c1ccncc1", "Potency": "inactive"}
{"smiles": "CCN(CC)CCNC(=O)c1cc(S(C)(=O)=O)ccc1OC", "Potency": "inactive"}
{"smiles": "c1cnc(N2CCN(Cc3ccc4c(c3)OCO4)CC2)nc1", "Potency": "inactive"}
{"smiles": "NC1=NCC2c3ccccc3Cc3ccccc3N12", "note": "(stereo not given)", "Potency": "inactive"}
{"smiles": "CCCCCN(CCCCC)C(=O)C(CCC(=O)O)NC(=O)c1ccc(Cl)c(Cl)c1", "note": "(stereo not given)", "Potency": "inactive"}
{"smiles": "OCCN1CCN(CCCN2c3ccccc3C=Cc3ccccc32)CC1", "Potency": "inactive"}
{"smiles": "CN1C(=O)CC[C@H]1c1cccnc1", "Potency": "inactive"}
{"smiles": "CCC(=O)c1ccc2c(c1)N(CCCN(C)C)c1ccccc1S2", "Potency": "inactive"}
{"smiles": "C[C@]12CC[C@@H]3c4ccc(O)cc4C[C@@H](CCCCCCCCCS(=O)CCCC(F)(F)C(F)(F)F)[C@H]3[C@@H]1CC[C@@H]2O", "note": "(stereo not given in full)", "Potency": "inactive"}
{"smiles": "CCCN1C[C@H](CSC)C[C@@H]2c3cccc4[nH]cc(c34)C[C@H]21", "Potency": "inactive"}
{"smiles": "CC1=NS(=O)(=O)c2cc(Cl)ccc2N1", "Potency": "inactive"}
{"smiles": "O=C(O)CN(CCN(CC(=O)O)CC(=O)O)CCN(CC(=O)O)CC(=O)O", "Potency": "inactive"}
{"smiles": "c1cc(CN2CCCCC2)cc(OCCCNc2nc3ccccc3s2)c1", "Potency": "inactive"}
{"smiles": "C[C@H](CS)C(=O)N1CCC[C@H]1C(=O)O", "Potency": "inactive"}
{"smiles": "CCc1cccc(N(C)C(N)=Nc2cccc3ccccc23)c1", "Potency": "inactive"}
{"smiles": "CCc1c(C)[nH]c2c1C(=O)C(CN1CCOCC1)CC2", "note": "(stereo not given)", "Potency": "inactive"}
{"smiles": "CNCCCN1c2ccccc2CCc2ccccc21", "Potency": "inactive"}
{"smiles": "Cc1ccc(/C(=C\\CN2CCCC2)c2ccccn2)cc1", "Potency": "inactive"}
{"smiles": "NC(N)=N/N=C/c1c(Cl)cccc1Cl", "Potency": "inactive"}
{"smiles": "CC[N+](C)(C)c1cccc(O)c1", "Potency": "inactive"}
{"smiles": "Cc1ccc(Cl)c(Nc2ccccc2C(=O)O)c1Cl", "Potency": "inactive"}
{"smiles": "CN1C[C@H](C(=O)N[C@]2(C)O[C@@]3(O)[C@@H]4CCCN4C(=O)[C@H](Cc4ccccc4)N3C2=O)C[C@@H]2c3cccc4[nH]cc(c34)C[C@H]21", "Potency": "inactive"}
{"smiles": "O=C(CCCN1CCC(O)(c2cccc(C(F)(F)F)c2)CC1)c1ccc(F)cc1", "Potency": "inactive"}
{"smiles": "CCCN(CCC)C(=O)C(CCC(=O)O)NC(=O)c1ccccc1", "note": "(stereo not given)", "Potency": "inactive"}
{"smiles": "CC1=C(C)C(=O)C(CCCCC#CCCCC#CCO)=C(C)C1=O", "Potency": "inactive"}
{"smiles": "Cc1cc(C)c(/C=C2\\C(=O)Nc3ccccc32)[nH]1", "Potency": "inactive"}
{"smiles": "COC(=O)[C@H]1[C@H]2C[C@@H]3c4[nH]c5cc(OC)ccc5c4CCN3C[C@H]2C[C@@H](OC(=O)c2cc(OC)c(OC)c(OC)c2)[C@@H]1OC", "Potency": "inactive"}
{"smiles": "CCN(CC)CCCN(c1ccccc1)C1Cc2ccccc2C1", "Potency": "inactive"}
{"smiles": "CCOC(=O)c1cnc2c(cnn2CC)c1NN=C(C)C", "Potency": "inactive"}
{"smiles": "NC(N)=NC(=O)Cc1c(Cl)cccc1Cl", "Potency": "inactive"}
{"smiles": "COc1ccc([C@@H]2Sc3ccccc3N(CCN(C)C)C(=O)[C@@H]2OC(C)=O)cc1", "Potency": "inactive"}
{"smiles": "CC(C)(C)c1ccc(C(=O)CCCN2CCC(OC(c3ccccc3)c3ccccc3)CC2)cc1", "Potency": "inactive"}
{"smiles": "CN(C)CC[C@@H](c1ccc(Br)cc1)c1ccccn1", "Potency": "inactive"}
{"system": "OV90", "experiment": "Primary qHTS to identify gynecologic anti-cancer compounds using libraries of approved drugs and bioactive compounds (AID 1345084); further: nearly all actives have a fitted effect of over 55% in size", "conditions": "Gynecologic cancer cell panel viability, ATPlite luminescence, 48 h; series mostly up to 57.5 µM", "how_it_was_run": "as §1"}
{"smiles": "CC(C)NNC(=O)c1ccncc1", "Potency": "inactive"}
{"smiles": "CCN(CC)CCNC(=O)c1cc(S(C)(=O)=O)ccc1OC", "Potency": "inactive"}
{"smiles": "c1cnc(N2CCN(Cc3ccc4c(c3)OCO4)CC2)nc1", "Potency": "inactive"}
{"smiles": "CCCCCN(CCCCC)C(=O)C(CCC(=O)O)NC(=O)c1ccc(Cl)c(Cl)c1", "note": "(stereo not given)", "Potency": "inactive"}
{"smiles": "CN1C(=O)CC[C@H]1c1cccnc1", "Potency": "inactive"}
{"smiles": "C[C@]12CC[C@@H]3c4ccc(O)cc4C[C@@H](CCCCCCCCCS(=O)CCCC(F)(F)C(F)(F)F)[C@H]3[C@@H]1CC[C@@H]2O", "note": "(stereo not given in full)", "Potency": "inactive"}
{"smiles": "CCCN1C[C@H](CSC)C[C@@H]2c3cccc4[nH]cc(c34)C[C@H]21", "Potency": "inactive"}
{"smiles": "O=C(O)CN(CCN(CC(=O)O)CC(=O)O)CCN(CC(=O)O)CC(=O)O", "Potency": "inactive"}
{"smiles": "CCc1c(C)[nH]c2c1C(=O)C(CN1CCOCC1)CC2", "note": "(stereo not given)", "Potency": "inactive"}
{"smiles": "Cc1ccc(/C(=C\\CN2CCCC2)c2ccccn2)cc1", "Potency": "inactive"}
{"smiles": "CC[N+](C)(C)c1cccc(O)c1", "Potency": "inactive"}
{"smiles": "Cc1ccc(Cl)c(Nc2ccccc2C(=O)O)c1Cl", "Potency": "inactive"}
{"smiles": "CN1C[C@H](C(=O)N[C@]2(C)O[C@@]3(O)[C@@H]4CCCN4C(=O)[C@H](Cc4ccccc4)N3C2=O)C[C@@H]2c3cccc4[nH]cc(c34)C[C@H]21", "Potency": "inactive"}
{"smiles": "C[n+]1cc2c3c(ccc2c2ccc4cc5c(cc4c21)OCO5)OCO3", "Potency": "11.2 µM (active)"}
{"smiles": "CCCN(CCC)C(=O)C(CCC(=O)O)NC(=O)c1ccccc1", "note": "(stereo not given)", "Potency": "inactive"}
{"smiles": "CC1=C(C)C(=O)C(CCCCC#CCCCC#CCO)=C(C)C1=O", "Potency": "inactive"}
{"smiles": "Cc1cc(C)c(/C=C2\\C(=O)Nc3ccccc32)[nH]1", "Potency": "inactive"}
{"smiles": "COC(=O)[C@H]1[C@H]2C[C@@H]3c4[nH]c5cc(OC)ccc5c4CCN3C[C@H]2C[C@@H](OC(=O)c2cc(OC)c(OC)c(OC)c2)[C@@H]1OC", "Potency": "inactive"}
{"smiles": "CCOC(=O)c1cnc2c(cnn2CC)c1NN=C(C)C", "Potency": "inactive"}
{"smiles": "COCC(=O)O[C@]1(CCN(C)CCCc2nc3ccccc3[nH]2)CCc2cc(F)ccc2[C@@H]1C(C)C", "Potency": "22.4 µM (active)"}
{"smiles": "COc1ccc([C@@H]2Sc3ccccc3N(CCN(C)C)C(=O)[C@@H]2OC(C)=O)cc1", "Potency": "inactive"}
{"smiles": "CC(N=C(NC#N)Nc1ccncc1)C(C)(C)C", "note": "(stereo not given)", "Potency": "inactive"}
